Rows were chosen to be rich in hits. Some 6% of all compounds tested hit in one or more screens of this group.
VDR inhibitor: inhibitors of human vitamin D receptor. P11473. VDR-SRC2-3 peptide fluorescence polarization, 2 h. Potency, µM, for the others: max response, negative = inhibition, actives largely listed as inhibitors. 400,000 tested, 0.93% active
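FP read-out; VDR + SRC2-3 coactivator peptide; 23 nl compound by pintool; 2 h RT incubation; reagents held at 4 deg C, protected from light.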
PLK1 PBD block: inhibitors of human PLK1 polo-box domain binding | Plk1 PBD binding of FITC phosphopeptide, fluorescence polarization | Potency, µM, for inactives: max response, negative = inhibition, most hits filed as inhibitors | 360,000 tested, 2.8% active | AID 720504; further: series mostly up to about 57 µM; nearly all actives have a fitted effect of over 65% in size
Target sequence (P53350 whole entry, looked up, the tested form may be a part): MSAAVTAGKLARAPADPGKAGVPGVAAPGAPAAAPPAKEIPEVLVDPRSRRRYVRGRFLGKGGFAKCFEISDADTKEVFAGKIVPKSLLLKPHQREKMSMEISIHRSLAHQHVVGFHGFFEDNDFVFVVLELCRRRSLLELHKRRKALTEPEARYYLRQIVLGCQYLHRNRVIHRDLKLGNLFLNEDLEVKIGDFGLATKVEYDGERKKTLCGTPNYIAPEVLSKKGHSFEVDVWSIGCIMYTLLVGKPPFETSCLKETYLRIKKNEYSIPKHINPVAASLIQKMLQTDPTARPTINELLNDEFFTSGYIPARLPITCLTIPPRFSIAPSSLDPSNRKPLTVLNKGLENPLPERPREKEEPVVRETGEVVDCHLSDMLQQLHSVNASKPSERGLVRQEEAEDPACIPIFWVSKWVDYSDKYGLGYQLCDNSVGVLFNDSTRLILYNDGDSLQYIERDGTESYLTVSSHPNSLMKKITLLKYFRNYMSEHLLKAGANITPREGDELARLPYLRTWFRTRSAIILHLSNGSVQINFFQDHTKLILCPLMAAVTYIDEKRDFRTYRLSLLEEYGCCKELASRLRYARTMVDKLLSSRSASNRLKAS
Tau fibril FP: tau fibrillization inhibition (FP) | Potency, µM (series often up to 57.7 µM), for inactives: top-dose activity, negative = inhibition, usual class: inhibitors | K18 P301L tau heparin fibrillization, Alexa594 FP, 6 h | 280,000 tested, 0.39% active; further: nearly all actives have a fitted effect of over 55% in size
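Human tau K18 […] P301L fragment, 15 uM unlabeled plus 0.24 uM Alexa 594-labeled tau (final), with compound and 20 uM heparin in 100 mM sodium acetate pH 7; 6 hr at 37 C, then Alexa 594 FP read.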
Tau fluor cs: counter-screen for tau fibril formation inhibitors; tau K18 P301L Alexa594 fluorescence, heparin fibrillization; Potency, µM (doses to about 57.7 µM), inactives show at the highest dose activity change, negative = decrease; 280,000 tested, 0.93% active; further: nearly all actives have a fitted effect of over 55% in size
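Human tau K18 P301L (15 uM unlabeled, 0.24 uM Alexa 594-labeled) in 100 mM sodium acetate pH 7 with 20 uM heparin, 6 hr at 37 C. ThT 30 uM added, 1 hr ambient; Alexa 594 FP and total fluorescence read at 555/632 nm.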
Sfp inh: Sfp phosphopantetheinyl transferase inhibition. Q9F4F7. Biochemical Sfp PPTase activity, qHTS. Potency, µM, without a hit: largest response in the series, negative = inhibition, usual class: inhibitors. 310,000 tested, 3.5% active;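 further: the enzyme is Sfp with the accession as filed and its product quenches rhodamine fluorescence; 0% = enzyme reaction without inhibitor and -100% = no enzyme wells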
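Compounds were incubated with enzyme (final 15 nM) for 15 min at room temperature before substrate addition started the reaction. Fluorescence at 525 nm excitation, 598 nm emission was recorded immediately and after 30 minutes.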
Tau fibril ThT: blocks human tau fibril formation measured by thioflavin T; P10636; recombinant tau K18 P301L (four-repeat tau fragment), heparin-induced fibrillization, ThT fluorescence; Potency, µM (doses to about 57.4 µM), without a hit: top-dose activity, negative = inhibition, actives largely listed as inhibitors; 270,000 tested, 2.1% active; AID 1460; further: nearly all actives have a fitted effect of over 55% in size
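K18 P301L tau (15 uM + 0.24 uM Alexa 594-tagged), heparin 20 uM, NaOAc pH 7, 6 h 37 C; ThT 30 uM, 1 h RT, ex 450/em 510 nm.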
* hit, by the source's call; ? = inconclusive; · = no result given; ! = repeats disagree; [ ] = another dose, or the depositor's remark. The call rests on the fitted dose curve; in most records, active means well fitted curve in the direction sought with a large enough effect; inconclusive means small, poorly fitted or top-dose-only effect, or another doubt; inactive means no such curve, though single readings can be large; an effect the other way counts as inactive or inconclusive. Unless noted, on the % scale 0 is the no-effect control and ±100 the full control effect; potency means the concentration at half of the fitted maximal effect.

SMILES	VDR inhibitor	PLK1 PBD block	Tau fibril FP	Tau fluor cs	Sfp inh	Tau fibril ThT
O=C(NC1CCCCCC1)c1c(O)c2ccccc2[nH]c1=O	4%	-10%	-2%	-10%	7%	-8%
O=c1cc(-c2ccc(O)cc2)oc2cc(OC3OC(CO)C(O)C(O)C3O)c(C3OC(CO)C(O)C(O)C3O)c(O)c12 (stereo not drawn)	1%	·	·	·	-5%	·
CCCN1CCN(CC(O)COC(c2ccc(OC)cc2)c2ccc(OC)cc2)CC1 (stereo not drawn)	-12%	-2%	·	·	45µM*	·
Cc1ccc2[nH]c(=O)c(CN(CCCO)Cc3nnnn3Cc3ccco3)cc2c1	-6%	·	·	·	·	·
COc1cc(C(=S)N2CCOCC2)cc(OC)c1OS(=O)(=O)c1ccc(Cl)cc1	89µM*	13µM*	·	·	45µM*	·
CC(C)OC(=O)CC(=O)CSc1nc(-c2ccc(F)cc2)cc(-c2ccccc2)c1C#N	?	24µM*	3%	-13%	3%	-14%
CC1(C)CC(=O)C=C(NNC(=O)c2ccccc2)C1	-21%	-9%	7%	9%	15%	11%
COc1ccc(C(=O)NC(=S)N2CCCc3ccccc32)cc1OC	-3%	-29%	1%	-23%	?	?
CCOC(=O)N1CCc2c(sc(N)c2C#N)C1	?	0%	-10%	-22%	56µM*	?
Brc1ccc(N/N=C(/N=Nc2nn[nH]n2)c2ccccc2)cc1	?	?	?	8.9µM*[quencher]	-96%	4.5µM*
Cc1cc(NC(=O)CSc2nnc(-c3ccccc3)n2C)no1	-7%	24µM*	3%	-7%	1%	-1%
CN(C)S(=O)(=O)N1C(=O)c2ccccc2C1=O	-4%	-19%	-9%	-20%	13µM*	-21%
Cc1nnc(N2CCN(c3cccc(C(F)(F)F)c3)CC2)c2c1nnn2Cc1ccccc1	4%	·	-2%	-16%	·	-11%
CCN1CCN(c2cc3c(cc2F)c(=O)c(S(=O)(=O)c2ccc(OC)cc2)cn3CC)CC1	12%	·	-7%	-8%	·	-6%
COc1ccccc1C(CCN(Cc1cccs1)C(C)=O)c1ccco1 (stereo not drawn)	?	-17%	-4%	-6%	20µM*	?
COc1ccc(C(=O)/C=C/c2ccc(O)cc2)c2c1CC(O)C(C)(C)O2 (stereo not drawn)	3%	4%	·	·	·	·
C[C@H](NC(=O)C1CC(=O)N(c2ccc3c(c2)OCO3)C1)C(=O)NC1CCCCC1 (stereo partly drawn)	?	11µM*	·	·	3%	·
C[C@@H]1CN([C@@H](C)CO)C(=O)c2cc(Br)cnc2O[C@H]1CN(C)C(=O)CN1CCOCC1	·	-5%	·	·	·	·
Cc1cc(NC(=O)CSc2nnc(Nc3ccccc3C)s2)no1	-15%	21µM*	-7%	-14%	6%	-1%
Cc1cccc(NC(=O)CN(C)C(=O)Cc2ccc(-c3ccccc3)cc2)c1C	·	6%	·	·	·	·
CCOc1ccc(C2C(=O)N(C3CCCCC3)CC(=O)N2C2CCCC2)cc1OC (stereo not drawn)	6%	·	2%	-3%	·	-2%
COc1ccc(OCC(=O)NC(=S)NNC(=O)COc2ccc(Br)cc2Cl)cc1	?	24µM*	-3%	-4%	22µM*	?
CCc1cc(C(=O)N/N=C/c2ccc(O)cc2)c2ccccc2n1	0%	-2%	·	·	18%	·
CC(=O)c1cc2c(cc1NC(=O)CCC1CCCC1)OCO2	·	·	5%	2%	6%	0%
S=C(c1ccc(-c2cc(Cl)ccc2Cl)o1)N1CCOCC1	-6%	-13%	-1%	-24%	25µM*	?
SMILES	VDR inhibitor	PLK1 PBD block	Tau fibril FP	Tau fluor cs	Sfp inh	Tau fibril ThT
CSc1cccc(N2C(=O)C3CCCN3C2=S)c1 (stereo not drawn)	-7%	11µM*	·	·	5%	·
COC(=O)c1cccc(N2CCCC2=O)c1	2%	-10%	1%	19%	-6%	·
Cc1ccccc1C(=O)N1CCC2CC1c1cc(Cl)ccc12 (stereo not drawn)	-14%	-6%	·	·	·	·
Cc1ccc(C(=O)N/N=C\c2ccccn2)cn1	-11%	-6%	-8%	-8%	7.1µM*	-14%
COc1ccc(-n2c(=O)c(-c3cn(C)c4ccccc34)nc3cnc(N4CCOCC4)nc32)cc1	-2%	·	·	·	7%	·
O=C(CSc1nnc2c(n1)[nH]c1ccccc12)Nc1ccc2c(c1)OCO2	-8%	27µM*	-1%	?	45µM*	?
COc1ccc(CCN2C(=O)CC(NNc3ccc([N+](=O)[O-])cc3)C2=O)cc1OC (stereo not drawn)	12%	?	-7%	?	1%	11µM*
O=Cc1cnc(N2CCCCC2)s1	7%	2%	10%	2%	27%	1%
CCN(Cc1ccc(O)cc1)CC1CCCN(CCc2cccc(F)c2)C1 (stereo not drawn)	-5%	-2%	·	·	2%	·
O=C(N/N=C/c1ccccn1)c1cc(C2CC2)[nH]n1	-4%	2%	-1%	-1%	-44%	-12%
Cc1ccc2onc(CNC(=O)Nc3cc(F)ccc3F)c2c1	4%	·	?	-24%	·	-4%
CC1(C)C(=O)C2C[C@]3(O)C4=CC(=O)OC(c5ccoc5)[C@]4(C)CCC3[C@](C)(C2=O)C1CC(=O)O (stereo partly drawn)	13%	·	2%	-10%	14%	-12%
OCCCc1cn(-c2ccccc2)c2ccccc12	1%	0%	-3%[2.34 µM]	-8%[2.34 µM]	19%	2%
CCc1ccc(CN(C)C(=O)c2cc(COc3c(F)cccc3F)on2)cc1	-27%	19µM*	3%	-13%	-5%	-13%
CCc1cccc2nc3c(c([Si](CC)(CC)CC)c12)Cn1c-3cccc1=O	·	·	-14%	-25%	79µM*	?
CCc1ccc(C2C(C#N)=C(N)SC(N)=C2C#N)cc1	?	-17%	-5%	-26%	?	?
COc1ccc(C(=O)NCCc2cn3ccccc3n2)cc1	?	30µM*	-13%	-15%	-4%	?
CC1CCCCN1S(=O)(=O)c1ccc(C(=O)Nc2ccccc2-c2nc3ccccc3[nH]2)cc1 (stereo not drawn)	-14%	-6%	14µM*	?	17%	16%
Cc1nn(CC(=O)OCC(=O)Nc2c(C(C)C)cccc2C(C)C)c(C)c1[N+](=O)[O-]	-3%	30µM*	-3%	4%	-8%	4%
Cc1ccc(NC(=O)Cn2c(-c3ccc4c(c3)OCO4)cn(-c3ccccc3)c2=O)cc1	2%	·	7%	?	·	?
CCCCCCc1cc2cc(S(=O)(=O)c3ccc(Cl)cc3)c(=O)oc2cc1O	11%	-14%	-2%	-29%	2%	-10%
CC1C2=C(CC(C)(C)CC2=O)NC2=C1C(=O)CC(C)(C)C2	-13%	-4%	-4%	0%	9%	5%
O=[N+]([O-])c1cccc(-c2csc(N/N=C/c3cccc(O)c3)n2)c1	18%	-26%	-5%	7.9µM*[quencher]	50µM*	6.3µM*

High-throughput results (PubChem)
